Only some compounds are listed: those with a hit (about 2.9% of all), similar ones and a draw of the others.
KLK7 zymogen act: proKLK7 zymogen activators, primary screen, biochemical, fluorescence intensity. purified proKLK7, EDANS-DABCYL substrate fluorescence; 100% is mature enzyme control, 0% vehicle. 0.9% of 370,000 active. activation, % at 7 µM;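 active means activation above the mean of all tested compounds plus 3 SD, computed per campaign excluding outliers beyond control limits, cut at about 13% in these data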
PLCb3 inh: human PLC-beta3 inhibitors, primary screen, biochemical, fluorescence. Purified PLC-beta3, fluorogenic substrate. inhibition, % at 12.2 µM. 0.18% of 370,000 active. AID 720704, 2013; in the data active means inhibition above about 11%;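 further: 0% = median of compound wells on plate and 100% = full blocker control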
PLC-gamma1 inh: PLC-gamma1 enzyme inhibitors, primary screen, biochemical, fluorescence, purified enzyme | 1-phosphatidylinositol 4,5-bisphosphate phosphodiesterase gamma-1 (Homo sapiens), P19174 | fluorogenic substrate | inhibition, % at 12.2 µM | 0.84% of 370,000 active | AID 720700, 2013; in the data active means inhibition above about 9.5%
ADAM17 inh: ADAM17 inhibitors, primary screen, biochemical, QFRET. recombinant ADAM17, EDANS/DABCYL FRET peptide cleavage. inhibition, % at 6.95 µM. 0.83% of 370,000 active. AID 720648, 2013;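 active means inhibition above the mean of compounds lying between control limits plus 3 SD, set per campaign, cut at about 8.5% in these data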;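 further: 0% = DMSO-only wells as the low control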
Target sequence (P78536 215-824 limits assumed): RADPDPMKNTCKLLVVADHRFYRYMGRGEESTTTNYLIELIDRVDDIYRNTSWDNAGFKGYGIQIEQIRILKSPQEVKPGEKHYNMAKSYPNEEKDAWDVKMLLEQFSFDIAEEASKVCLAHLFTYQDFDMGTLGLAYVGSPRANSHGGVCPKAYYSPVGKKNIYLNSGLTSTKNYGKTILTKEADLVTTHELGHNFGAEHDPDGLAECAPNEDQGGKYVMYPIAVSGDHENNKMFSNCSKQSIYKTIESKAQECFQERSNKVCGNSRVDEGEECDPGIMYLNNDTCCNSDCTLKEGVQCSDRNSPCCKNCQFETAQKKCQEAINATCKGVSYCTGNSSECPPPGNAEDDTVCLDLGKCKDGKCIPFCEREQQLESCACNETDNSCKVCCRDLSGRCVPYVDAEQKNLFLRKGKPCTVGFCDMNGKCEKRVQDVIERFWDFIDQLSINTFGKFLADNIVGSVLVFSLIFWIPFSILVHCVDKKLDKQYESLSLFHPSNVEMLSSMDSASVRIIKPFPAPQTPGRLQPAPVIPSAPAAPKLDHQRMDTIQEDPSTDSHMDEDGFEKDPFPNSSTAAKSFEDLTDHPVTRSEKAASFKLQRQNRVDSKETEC
ADAM10 inh: human ADAM10 inhibitors, primary screen, biochemical, QFRET, HTS. recombinant ADAM10, EDANS/DABCYL FRET peptide cleavage, 3 h. 0.62% of 370,000 active. inhibition, % at 7 µM. Disintegrin and metalloproteinase domain-containing protein 10 (Homo sapiens), O14672;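 active means inhibition above a per-campaign cutoff equal to the mean of compounds falling between control-based bounds plus 3 SD, cut at about 20% in these data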;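 further: 0% = DMSO wells while the 100% control is not disclosed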
Active calls of the source: *; i = inactive; · = no result given.

SMILES | KLK7 zymogen act | PLCb3 inh | PLC-gamma1 inh | ADAM17 inh | ADAM10 inh
COC(=O)C1=C(C)N(Cc2ccc(C(F)(F)F)cc2)C(=NCc2ccccc2)NC1c1cccc(F)c1 (stereo not given) | 0 | 7 | 6 | 8 | 11
Clc1cccc(CSc2nnc(-c3c[nH]c4ccccc34)o2)c1 | 1 | -3 | 3 | 4 | 21*
CCCCCCCSc1ncnc2[nH]ncc12 | 0 | 6 | -1 | 12* | 19
COc1ccc(CN(C(=O)c2snc(C(N)=O)c2N)C(C(=O)NC2CCCC2)c2ccc(OC)c(OC)c2)cc1 (stereo not given) | -1 | -58 | -42 | -34 | -101
O=C(O)c1cccc(N2C(=O)/C(=C/c3ccc(SCc4ccc(Cl)cc4)o3)SC2=S)c1 | 0 | -4 | 32* | -4 | -10
CN(C)c1ccc(N=Nc2ccccc2C(=O)OCC(=O)NCC2CCCCC2)cc1 | 1 | 2 | 11* | 6 | 13
COc1ccc(CCNC(=O)CCn2cccc2)cc1OC | 0 | -1 | 1 | -3 | 0
Cn1c(SCc2c(Cl)cccc2Cl)nnc1-c1cccs1 | 1 | -4 | 11* | 2 | 10
COc1cc2c(=O)n(Cc3ccccc3)c(=O)n(CC(=O)NCCc3ccccc3)c2cc1OC | 0 | 8 | 9.5* | -2 | -8
COc1ccc2c(C(c3ccccc3O)C3CCCN3S(=O)(=O)c3ccc(C)cc3)cn(C)c2c1 (stereo not given) | -1 | -1 | 5 | 2 | 9
COc1ccc(NC(=O)COc2ccc(CNCCCN3CCOCC3)cc2OC)cc1 | 0 | 6 | 10* | 5 | 8
Cc1nn(C)cc1CN(C)C(=O)c1cc2nc(-c3ccco3)cc(C(F)(F)F)n2n1 | 16* | i | i | -63 | -214
CC(=O)N1CCN(c2ccc(S(=O)(=O)N3CCOCC3)cc2[N+](=O)[O-])CC1 | 0 | 10 | 10.0* | 3 | -1
CCOC(=O)c1sc(NC(=O)c2ccc(S(=O)(=O)N(C)C)cc2)cc1C | 2 | -54 | -45 | 2 | -40
O=C(Oc1ccc2c(=O)c(Oc3ccc4ccccc4c3)coc2c1)c1cccnc1 | -2 | -299 | -272 | -61 | -232
CC(=O)Nc1cc(OC(C)=O)c2nonc2c1OC(C)=O | 40* | -89 | -33 | -22 | -73
Cc1ccc(N(C)c2nc(N)nc(N)c2N=O)cc1 | 44* | i | i | -6 | -25
CCCc1nc2ccccc2c(C(=O)OCC(=O)Nc2cccc(S(=O)(=O)N3CCOCC3)c2)c1CC | 1 | 4 | 7 | 17* | 32*
Cc1cccc(Oc2coc3cc(OC(=O)c4cccs4)ccc3c2=O)c1 | 41* | i | i | -62 | -180
COc1cc(N=Nc2ccc(Br)cc2)cc(C=O)c1O | 0 | 2 | 3 | -1 | -7
CN(CC(=O)Nc1ccccc1Cl)CC(=O)Nc1cccc2ccccc12 | 0 | -3 | 4 | -4 | -6
C[C@@H]1CN([C@H](C)CO)C(=O)c2cc(NC(=O)Nc3ccc(C(F)(F)F)cc3)ccc2O[C@H]1CN(C)S(=O)(=O)c1ccc(Cl)cc1 | -1 | 0 | 1 | 8 | 25*
CCOC(=O)CSc1nc2ccccc2c(=O)n1CC1CCCC1 | 0 | 1 | 8 | 8 | 8
CCN(CC)c1ccc(NC(=O)c2cccc(C)c2)cc1S(=O)(=O)Nc1ccccc1OC | -3 | -3 | -4 | 13* | 25*
CCN(CC)C(=O)C1CCCN(C(=O)Nc2ccc3nsnc3c2)C1 (stereo not given) | 19* | i | i | -113 | -431
SMILES | KLK7 zymogen act | PLCb3 inh | PLC-gamma1 inh | ADAM17 inh | ADAM10 inh
COc1ccc(N=C2S/C(=C\c3ccc(OCC(=O)O)cc3)C(=O)N2CCc2c[nH]c3ccccc23)cc1 | 0 | -7 | 6 | 9.2* | 19
COc1ccc(CCNC(=O)c2nn(C)c3c2CS(=O)(=O)c2ccccc2-3)c(OC)c1 | 0 | -2 | 2 | -2 | 1
CCOC(=O)CN1C(=O)C2Cc3ccccc3CN2C1=S (stereo not given) | 1 | 5 | 1 | -1 | -6
CCNC(=O)c1cc2c(c(-c3cccc(-c4ccccc4F)c3)n1)[C@@H](CCO)N(C(=O)CC)C2 | 1 | 2 | -1 | 0 | -3
CSc1ccc(S(=O)(=O)Nc2ccc(F)cc2)cc1 | 1 | -1 | -2 | -4 | 1
COc1ccc(-c2csc(NC(=O)C3CCCCN3S(=O)(=O)c3ccccc3)n2)cc1 (stereo not given) | 0 | 3 | 6 | 10* | 15
CN(CCOc1ccccc1)C(=O)c1ccc2c(c1)OCO2 | 0 | -8 | 3 | -1 | -17
C=CC[C@@H](CC(=O)N(CCO)Cc1ccccc1)C(=O)N[C@@H](COC(=O)[C@@H](CC=C)Cc1ccc(F)cc1)Cc1ccccc1 | 0 | 8 | 2 | 13* | 23*
C#CCN(C[C@H]1[C@H](OC(=O)NCc2ccc(OC)c(OC)c2)[C@H](OC(=O)NCc2ccc(OC)c(OC)c2)C[C@H]2C(=O)N(c3ccccc3)C(=O)[C@@H]12)S(=O)(=O)c1ccc(C)cc1 | -1 | 2 | 2 | 4 | 19
CNc1cc(-c2ccc(OC)c(OC)c2)ncn1 | 1 | -9 | -5 | -14 | -47
CC1=C(O)C(=O)C(C2=C(O)C(=O)C(C)=C(O)C2=O)=C(O)C1=O | 0 | 4 | 47* | -4 | -5
Nc1c(-c2cccc(Cl)c2)cnn1-c1cccc(C(F)(F)F)c1 | 0 | 6 | 7 | 8.6* | 19
Cc1ccc(S[C@@H](CCN2CC[C@H](C)CCC2=O)c2ccccc2)cc1 | 0 | 1 | -2 | -3 | -2
CCOc1ccc(C(=O)Oc2cc(C)[nH]c(=O)c2[N+](=O)[O-])cc1 | -1 | 3 | 4 | -2 | -10
Cn1c(SCC(=O)N2CCN(c3ccccc3)CC2)nnc1-c1ccncc1 | 1 | 6 | 1 | 3 | 9
CN1CCN(C(c2ccc(Br)cc2)c2cc(Cl)c3cccnc3c2O)CC1 (stereo not given) | 0 | -28 | -17 | 20* | 24*
COc1ccc(-c2csc(NC(=O)CS(=O)(=O)c3ccccc3)n2)cc1 | 0 | 1 | 4 | -3 | -4

Source: PubChem BioAssay (The Scripps Research Institute Molecular Screening Center)
